Growth data for 40 compounds are collected here from PubChem BioAssay (NCI).

This is part of a sample that, as a whole, favours compounds with a hit. Of some 83,000 tested, about 20% had one in any assay.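 In brief: 96-well plates, 48 h treatment, single concentration, percent growth endpoint.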 Unmarked numbers belong to inactive results. Active and inactive are the calls of the source.

This assay has as its system SK-MEL-5 melanoma. Kind of assay: NCI-60 one-dose screen, 48 h (100 = growth as untreated, 0 = no growth, -100 = all killed). The note with it: 10 µM unless noted. The protocol: Growth inhibition of the SK-MEL-5 human tumor cell line is measured as a screen for anti-cancer activity. Cells are grown in 96 well plates and exposed to the test compound for 48 hours. Compounds are tested at a single concentration, which is 10^-5 M for most compounds. The reported endpoint is percent growth (GI% or GIPRCNT), where numbers from 0 - 100% represent growth inhibition, and numbers from -100% - 0 represent cell death. For example, a value of 40 represents 60% growth inhibition. A value of 0 means no net growth occurred over the course of the experiment. A value of -40 indicates 40% of cells at the beginning of the experiment died by the end of the experiment. A value of -100 means all cells are dead at the end of the experiment.
NCI-60 Human Tumor Cell Lines Screen was performed using the standard one-dose NCI protocol, which is described in more detail at https://dtp.cancer.gov/discovery_development/nci-60/default.htm.
Compounds with GIPRCNT values below 10 were considered active. Activity score was based on GIPRCNT using the following formula: […]
Score is 0 for GIPRCNT values of 100 or above, 50 for GIPRCNT values of 0, and 100 for GIPRCNT values of -100.
For the compound `Nc1nonc1-c1nc2ccccc2n1Cc1ccc(F)cc1`, the growth was 56.8%.

Regarding `Clc1cn2cc(-c3ccc(Cl)c(Cl)c3Cl)nc2s1`, the growth was 100%.

Consider `COc1c(B(O)O)cccc1-c1nc2c(F)cc3n[nH]c(C)c3c2c2c1CCCC2`, for which the growth is 20.4%.

As for `CC(=O)N1N=C(c2ccc(C)cc2)CC1c1cn(-c2ccccc2)nc1-c1cccc(Nc2ccnc3cc(Cl)ccc23)c1` (stereo not given), the growth is 73.8%. With `CC(=O)c1nn(-c2ccccc2)/c(=N\N=C\c2coc3ccc(F)cc3c2=O)s1`, the growth was 98.3%. As to `CC(=O)OC1Oc2ccccc2-c2oc3nc(=N)n(C)c-3cc21` (stereo not given), the growth was 108%.

For the compound `CC1CN(CCCOC(=O)Nc2ccc(Cl)cc2)CCN1C(C)(C)C` (stereo not given), the growth was 97.6%.

For `CC(C)c1[nH]ncc1-c1nc2ccc3[nH]ncc3c2c2c1CCCC2`, the growth was 45.2%. Take `CCN(CC)Cc1cc(Nc2ccnc3cc(Cl)ccc23)cc(-c2ccc(Cl)cc2)c1O`: the growth is -49.6% (active). The value for `Nc1c(C(=O)c2ccc(Br)cc2)sc2nc3c(cc12)CCCC3` was 92%. The value for `Fc1cc(-c2nnc3sc(-c4ccc(Cl)cc4)nn23)c(Cl)cc1Cl` was 85.6%; that for `O=C(CSc1ccc(Cl)cc1)Nc1ccc(-c2nc3ccccc3s2)c(Cl)c1` was 79%. Regarding `C#CCNC(=S)N/N=C(\C)c1ccccn1`, the growth was -30.5% (active). For `CCCCCCCCNC(C)C(O)c1ccc(SC(C)C)cc1` (stereo not given) the value was 68.4%. The value for `c1ccc(C(CC2=NCCCN2)c2ccccc2)cc1` was 105%; that for `CN1CCN(Cc2ccc(NC(=O)c3cncc(C#Cc4ncc5cnccn45)c3)cc2C(F)(F)F)CC1` was 55.3%. For `Nc1ccc(C(OC(=O)c2cc3ccccc3c(Cc3c(O)c(C(=O)OC(c4ccc(N)cc4)(c4ccc(N)cc4)c4ccc(N)cc4)cc4ccccc34)c2O)(c2ccc(N)cc2)c2ccc(N)cc2)cc1` the value was -47.1% (active). With `CCc1ccc2c(c1)N(CCO)C1=C(C(=O)OC1)C2c1cccc(Br)c1` (stereo not given), the growth was 33.2%. For `CCCCc1n(Cc2ccc3ccccc3n2)cc[n+]1Cc1ccc2ccccc2n1` the value was -76.3% (active); for `Cc1[nH]nc2ccc3nc(-c4ccc5[nH]ncc5c4)c4c(c3c12)CCCC4`, 10.4%; for `Cc1ccc(N=CNN=C(N)N)cc1`, 105%. For `O=C(Oc1c(Cl)c(Cl)c(Cl)c(Cl)c1Cl)C1CCCN1C(=O)OCc1ccccc1` (stereo not given) the value was 76.2%; for `O=c1c2sc3ccccc3c2nnn1-c1ccc(F)c(Cl)c1`, 67.3%.

Consider `CCOCC(O)(c1ccc(Cl)cc1)c1ccc(Cl)cc1`, for which the growth is 96.1%.

Take `CC(=O)OC1Oc2cc(C)c(C)cc2-c2oc(=O)c(-c3cc4ccccc4oc3=O)cc21` (stereo not given): the growth is 115%. The value for `COc1ccc(-c2nc3ccc(Cc4ccc5nc(-c6ccc(OC)cc6)[nH]c5c4)cc3[nH]2)cc1` was 13.5%; that for `Cc1cc(C)c2c(NC(=O)Nc3ccc(Cl)c(Cl)c3)n[nH]c2n1` was 103%.

Turning to `O=C(Nc1ccc(Br)cc1)Nc1ccccc1Cl`, the growth is 101%. Turning to `C=CCn1c(SCC(=O)Nc2ccc(/C(C)=N\O)cc2)nnc1-c1cc(-c2ccc(Cl)cc2)nc2ccccc12`, the growth was 33.9%. In the case of `COc1ccc2[nH]c(C(=O)OCc3ccc4c(Br)cc(Br)c(O)c4n3)cc2c1`, the growth was -89.6% (active). For `COc1ccc(-c2nsc3c2NC(=O)CC3c2ccc3c(c2)OCO3)cc1` (stereo not given) the value was 25.8%. For `O=NN(CC(=O)NNc1ccccc1)CC(=O)NNc1ccccc1` the value was 90.5%; for `CCCCCCCCCCCCCC[N+](C)(C)CCCCCCCCCCCCCC`, 69.4%; for `CCN1CCN(Cc2ccc(NC(=O)c3nc4ccc5[nH]ncc5c4c4c3CCCC4)cc2C(F)(F)F)CC1`, -75.3% (active).

`NC(=Nc1ccccc1)SCCCSC(N)=Nc1ccccc1`: the growth was 85.5%. The value for `COc1ccc(C2CC(c3cccc(Nc4ccnc5cc(Cl)ccc45)c3)=NN2c2ccccc2)cc1` (stereo not given) was 39.1%; that for `Clc1ccc(Nc2ncnc3c2sc2ncccc23)cc1` was 23.4%.

In the case of `CN=C1C=C/C(=N/N=c2/ccn(O)cc2C)C=C1C`, the growth is 97.8%. For `CCN(CC)c1ccc(C(=N)c2ccc(N(C)C)cc2)cc1` the value was -80.1% (active); for `O=C(Nc1ccc(Cl)c(C(F)(F)F)c1)c1ccc(Nc2ccc(Cl)nn2)cc1`, 59.6%.
